Measurements from PubChem BioAssay AID2806 (Sanford-Burnham Center for Chemical Genomics, 2010).
The campaign covered roughly 330,000 compounds. About 660 (0.2%) were called active. For the sample, actives were picked, then their nearest neighbours and some compounds at random. Values without a mark were called inactive.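 How the source made its calls: active means inhibition of at least 40% at 10 µM in the primary screen; inactive means the rest.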

Each compound was assayed on intestinal alkaline phosphatase [Mus musculus] (assay: mouse intestinal phosphatase enzyme inhibition – biochemical, luminescence, uHTS, primary screen (AID 2806;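 further: plate controls were DMSO with enzyme for no effect and no enzyme wells for full effect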)). Conditions: purified mouse IAP, CDP-Star luminescence, 30 min; at 10 µM; stronger effect = higher value.

SMILES	inhibition
CC(C)S(=O)(=O)c1csc(NC(=O)Nc2ccc(Cl)cc2)c1Cl	-190%
COc1cccc(CCNC(=O)c2cccc(NC(=O)C3=C(C)OCCS3)c2)c1	-9.8%
COc1ccccc1C1C(C(N)=O)=C(C)Nc2nc(CCCO)nn21 (stereo not drawn)	-1.6%
CCc1nc2nc(C)c(NS(=O)(=O)c3ccc4c(c3)CCCC4)c(=O)n2[nH]1	8.4%
CSCCC1NC2(C(=O)Nc3ccc(Cl)cc32)[C@@H]2C(=O)N(C3CCCC3)C(=O)[C@H]12 (stereo partly drawn)	3.1%
CC(C)NC(=S)Nc1cccc2cnccc12	9.6%
O=C(CNS(=O)(=O)c1ccc2c(c1)OCCCO2)N1CCN(c2ccc(F)cc2)CC1	-6.2%
CCOC(=O)/C(N=Nc1cc(C(=O)O)cc(C(=O)O)c1)=C(\O)CCl	-0.2%
O=[N+]([O-])c1ccc(N2CCNCC2)cc1NCc1cccnc1	3%
CC(=O)N1CC[n+]2c(-c3ccc([N+](=O)[O-])cc3)csc21	7.9%
COc1ccc(N(Cc2ccc(N(C)C)cc2)C(=O)c2ccc(S(C)(=O)=O)cc2)cc1	3.6%
CC1(C)S[C@@H]2[C@H](N=CN3CCCCCC3)C(=O)N2[C@H]1C(=O)O	-8.2%
O=C1CCCN1C(=O)COc1ccc([N+](=O)[O-])cc1	2.6%
NS(=O)(=O)c1ccc(-c2ccc(/C=C3\SC(=O)NC3=O)o2)cc1	55.1% (active)
Clc1cccc(Cl)c1OCCOCCNCc1ccccc1	-0.1%
Cc1ccc2c(c1)NC(=O)[C@@]1(C)[C@@H](c3ccccc3)[C@H]3COc4ccc(Cl)cc4[C@@H]3N1C2=O	-2.6%
COc1cc(C2CC(=O)c3cnc(NC(C)=O)nc3C2)cc(OC)c1OC (stereo not drawn)	6.1%
O=C1/C(=C\c2ccccc2Cl)SC(=S)N1CCC(=O)N1CCCc2ccccc21	23.1%
C=CCn1c(SCc2nnc(-c3ccccc3)o2)nnc1C(O)c1ccccc1 (stereo not drawn)	-0.4%
Nc1ccc(-n2nncc2-c2ccco2)cc1	-3.6%
O=C(Nc1nnc(SCc2ccccc2Cl)s1)c1cccc([N+](=O)[O-])c1	22.8%
C[C@H]1CN([C@@H](C)CO)C(=O)Cc2cc(NC(=O)Cc3ccccc3)ccc2O[C@H]1CN(C)S(=O)(=O)c1cccs1	-5.4%
COc1cccc(/C=N\NC(=O)C2=NNC(=O)C2C)c1O (stereo not drawn)	61.4% (active)
Cc1ccccc1C(OCCN(C)C)C1CCCCC1 (stereo not drawn)	-6%

SMILES	inhibition
COc1ccc(CNC(=O)C2CC(c3ccc(C(F)(F)F)cc3)=NO2)cc1 (stereo not drawn)	41.4% (active)
O=C(COC(=O)c1cnccn1)Nc1ccc(Cl)cc1C(F)(F)F	4.7%
O=C(Nc1nc(-c2ccco2)c(-c2ccco2)s1)c1ccco1	64.2% (active)
CN(C(=O)CSc1nnc(N)s1)c1c(N)n(Cc2ccccc2)c(=O)[nH]c1=O	3.6%
CCOc1ccc2[nH]c(C(=O)N/N=C/c3cccc(OC)c3OC)cc2c1	10.1%
O=C(COc1cccc2ccccc12)Nc1cc(S(=O)(=O)N2CCOCC2)ccc1N1CCOCC1	4%
Fc1ccc(Nc2nnns2)cc1	7.1%
Cc1nnc(SCC(=O)Nc2ncc3c(n2)CC(C)(C)CC3=O)s1	8.5%
CN(C(=O)C1CCN(c2ncnc3c2nc2n3CCCCC2)CC1)C1CCCCC1	-5%
O=S(=O)(c1ccc(NC(=S)NN=C(C2CC2)C2CC2)cc1)N1CCOCC1	37.7%
CCCCS(=O)c1snnc1C (stereo not drawn)	-4.4%
Brc1cnc(N2CCCC2)nc1N1CCCCC1	1.2%
Oc1cc(O)c2c(c1)OC(c1ccc(O)c(O)c1)C(O)C2 (stereo not drawn)	75.1% (active)
Cc1cc(C)c(C)c(S(=O)(=O)N[C@@H](C)C(=O)OC(C)C(=O)NC(N)=O)c1C (stereo partly drawn)	-4.2%
COc1cc(/C=N/NC(=O)CCc2n[nH]c(=O)[nH]c2=O)ccc1O	-0.9%
O=S(=O)(NCc1ccc2c(c1)OCO2)c1cccc2nsnc12	-5.4%
CC(=O)Nc1ccc(NS(=O)(=O)c2ccc3c(c2)NC(=O)CC(=O)N3)cc1	1.9%
CC(=O)N1c2ccc(S(=O)(=O)N3CCC(C(=O)NC4CCCC(C)C4C)CC3)cc2CC1C (stereo not drawn)	-23.1%
CCc1ccc(Nc2ncc3c(n2)CC(c2ccco2)CC3=O)cc1 (stereo not drawn)	41.4% (active)
CN1CCCc2cc(C#N)c(=O)[nH]c21	5.2%
Nc1ccc2nc3c(=O)[nH]c(=S)[nH]c3nc2c1	70.9% (active)
Cn1c(SCC(=O)Nc2ccc(N3CCOCC3)cc2)nnc1C(F)(F)F	-6.7%
Cn1c2c(c(=O)n(C)c1=O)C1c3ccccc3OCC1C(C)(C)O2 (stereo not drawn)	8.7%
CCn1c(CSc2nncn2-c2ccc(OC)cc2)nc2cc(S(=O)(=O)N(C)C)ccc21	6.6%

SMILES	inhibition
Cc1cccc(N)c1SC1CCCCC1O (stereo not drawn)	2.7%
NC(=O)c1ccsc1NC(=O)c1ccco1	0.1%
NC(=O)C1CCCN(CC(=O)N2CCN(c3ccccc3)CC2)C1 (stereo not drawn)	15%
CSCCC(NC(=O)c1cc([N+](=O)[O-])cc([N+](=O)[O-])c1)c1nc2ccccc2[nH]1 (stereo not drawn)	-2%
CN(C)c1ccc(N/C=C/C(=O)C(F)(F)F)cc1	7.4%
CS(=O)(=O)N(CC(=O)NC1CCCC1)Cc1ccc(F)cc1	3.3%
CCC(=O)c1ccc(OCC(=O)OCC(=O)N2CCc3ccccc3C2)cc1	2.5%
Cc1ccc(N2C(=O)c3ccccc3C2(O)c2ncc[nH]2)cc1 (stereo not drawn)	-9%
CNS(=O)(=O)c1ccc(C(=O)NCC(=O)NCCc2ccc3c(c2)OCCO3)cc1	-6.6%
O=C(CCC(=O)OCc1cccc(C(=O)Oc2ccccc2)c1)Nc1cccc2ccccc12	3.6%
CC(=O)Nc1c2c(nn1-c1cccc(C)c1)CSC2	9.8%
O=C(COc1ccccc1[N+](=O)[O-])N/N=C/c1ccc[nH]1	9.7%
Clc1ccc(CSc2nnc3c(n2)[nH]c2ccccc23)cc1	12.9%
C=CCSc1nc(N)cc(=O)[nH]1	4.4%
CCOc1ccc(NC(=O)COC(=O)C2CCC(=O)N2)c([N+](=O)[O-])c1 (stereo not drawn)	1%
CC(C)Oc1ccc(CN2CCC(n3nccc3NC(=O)c3cccnc3)CC2)cc1	-5.5%
O=C(Nc1cccc2ccccc12)c1onc2c1CCCC2	3%
COC(=O)c1cc(NC(=O)c2nn(C)c(=O)c3ccccc23)cc(C(=O)OC)c1	-11.6%
CC(=O)Nc1ccc(NC(=O)C(NS(=O)(=O)c2ccc3c(c2)OCCO3)C(C)C)cc1 (stereo not drawn)	3.4%
CC(C)Oc1ccc(CCc2nnc(SCC(=O)O)n2-c2ccccc2)cc1	3.2%
O=C(CCCN1C(=O)/C(=C\c2ccco2)SC1=S)Nc1cccc2ccccc12	47.9% (active)
CCCC(=O)Nc1ccc(C(=O)N/N=C/c2ccc[nH]2)cc1	40.9% (active)
COc1cc(/C=N\Nc2nc(-c3cccs3)c(NC(C)=O)s2)ccc1O	41% (active)
CCOC(=O)c1c(C)[nH]c(C)c1C(=O)CSc1nc(N)cc(N)n1	2%

SMILES	inhibition
CCOC(=O)C(NS(=O)(=O)c1ccc(C)cc1)(C(F)(F)F)P(=O)(OCC(C)C)OCC(C)C (stereo not drawn)	2.8%
Cc1ccccc1CN1C[C@@H]2C[C@@H](c3ccc4nsnc4c3)N3CCC[C@@]23C1=O	4%
Fc1ccccc1/C=C1\CCCC2=C1Nc1ncnn1C2c1ccccc1F (stereo not drawn)	0%
CCNc1c(NS(=O)(=O)c2ccc(C3CCCCC3)cc2)c(=O)oc2ccccc12	6%
FC(F)(F)c1nnc2c3ccccc3c(Cl)nn12	-3.6%
COC(=O)c1ccc(S(=O)(=O)c2ccc(C(=O)OC)s2)s1	7.9%
CCN(c1ccccc1)S(=O)(=O)c1cc2c(cc1C)n(C)c(=O)c(=O)n2C	-8%
CCCCN(C)CCNC(=O)C1CCCN(S(=O)(=O)c2cccc3nsnc23)C1 (stereo not drawn)	4.9%
Cc1ccc(CNC(=O)C2CCCN2S(=O)(=O)c2ccc3c(c2)C(C)(C)C(=O)N3C)cc1 (stereo not drawn)	-1%
CCC(=O)Nc1c(S(=O)(=O)c2ccccc2)c2nc3ccccc3nc2n1Cc1ccccc1	2.7%
Cc1nn(C)c(C(=O)NNC(=S)NC2CCCCC2)c1Cl	16.2%
CC(=O)Nc1ccc(S(=O)(=O)Nc2cc(C)cn(Cc3ccc(C)cc3)c2=O)cc1	4.9%
CC(=O)c1c(C)[nH]c(C(=O)NCc2ccc(C)cc2)c1C	-23.4%
CCOc1ccc2nc(Cl)c(C3CC(c4ccccc4)=NN3C(=O)c3cccs3)cc2c1 (stereo not drawn)	13.7%
COCc1cc(C)nc(Nc2cc(C)ccc2C)c1C#N	-3.2%
COc1cc(C2CC(=O)Oc3cc(OC)c(OC)c(OC)c32)cc(OC)c1OC (stereo not drawn)	-2.2%
CN(C)N(C)C(=O)C(O)(c1ccccc1)c1ccccc1	2.1%
O=C(N1CCCCC1)N1CCN(C(=O)N2CCCCC2)CC1	-1.7%
COc1cccc(C(=O)OCc2cc(=O)oc3c(C)c(C)ccc23)c1OC	8.2%
CCc1ccc(N(CC)c2ncnc3nc[nH]c23)cc1	7.5%
CCNC(=O)N1CCN(S(=O)(=O)c2ccc3c(c2)OCCCO3)CC1	-17.6%
